Laboratory results as given in publication PMC7862700, “An all-to-all approach to the identification of sequence-specific readers for epigenetic DNA modifications on cytosine”.

Legend:
Assay in all cases: DAPPL (digital affinity profiling via proximity ligation, sequencing); 10 mM Tris-HCl pH 7.5, 50 mM NaCl, 1 mM DTT, 4% glycerol, room temperature, 30 min; GST-TFs on glutathione beads, 16-mer random dsDNA library, 0.1% formaldehyde crosslink after washing; high values mean tight binding
[1] = target: T1, FEV (Homo sapiens, UniProt Q99581 1-238); details: protein: recombinant; tags: N-terminal GST; dsDNA, one strand shown
T1 sequence: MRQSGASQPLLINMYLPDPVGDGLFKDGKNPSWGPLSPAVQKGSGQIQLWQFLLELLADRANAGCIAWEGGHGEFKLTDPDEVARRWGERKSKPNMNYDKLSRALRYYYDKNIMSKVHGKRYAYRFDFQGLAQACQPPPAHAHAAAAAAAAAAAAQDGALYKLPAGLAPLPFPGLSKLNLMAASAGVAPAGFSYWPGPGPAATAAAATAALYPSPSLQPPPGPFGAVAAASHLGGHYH
Summary of the method: (§1)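 After expression in yeast as GST fusions, human transcription factors were bound to glutathione beads, DNA-barcoded and mixed with a tag-only sample. The pools were incubated with 200 nmole of a 16-mer random double-stranded DNA library in Tris/NaCl/DTT/glycerol buffer (30 min, room temperature), washed and crosslinked with 0.1% formaldehyde. Proximity ligation with BsaI/T4 ligase ran for 1 h at 37 °C, before PCR amplification and sequencing on an Illumina NextSeq500. Binding signal is a hexamer's read frequency for a factor divided by its frequency for the tag-only sample.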

[2] = target: ETV5 (Homo sapiens, UniProt P41161 1-510); details: protein: recombinant; tags: N-terminal GST; dsDNA, one strand shown
ETV5, sequence (P41161 whole entry): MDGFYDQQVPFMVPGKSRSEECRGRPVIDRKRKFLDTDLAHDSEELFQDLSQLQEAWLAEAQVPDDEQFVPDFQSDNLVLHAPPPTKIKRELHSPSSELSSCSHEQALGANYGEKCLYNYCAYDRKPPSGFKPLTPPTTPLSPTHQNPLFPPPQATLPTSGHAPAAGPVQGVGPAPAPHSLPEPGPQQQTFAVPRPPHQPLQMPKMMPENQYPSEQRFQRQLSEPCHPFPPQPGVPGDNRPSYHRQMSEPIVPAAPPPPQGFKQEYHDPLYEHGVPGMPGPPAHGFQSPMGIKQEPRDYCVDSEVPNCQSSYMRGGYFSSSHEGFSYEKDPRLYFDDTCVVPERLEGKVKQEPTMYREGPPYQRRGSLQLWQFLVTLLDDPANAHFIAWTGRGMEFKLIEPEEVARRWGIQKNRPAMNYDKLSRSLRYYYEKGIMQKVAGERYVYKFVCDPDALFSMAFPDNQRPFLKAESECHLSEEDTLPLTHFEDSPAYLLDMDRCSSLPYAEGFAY
Summary of the method: as §1

[3] = target: HSF1 (Homo sapiens, UniProt Q00613 1-529); details: protein: recombinant; tags: N-terminal GST; chain copies: 3; dsDNA, one strand shown
HSF1, sequence (Q00613 whole entry): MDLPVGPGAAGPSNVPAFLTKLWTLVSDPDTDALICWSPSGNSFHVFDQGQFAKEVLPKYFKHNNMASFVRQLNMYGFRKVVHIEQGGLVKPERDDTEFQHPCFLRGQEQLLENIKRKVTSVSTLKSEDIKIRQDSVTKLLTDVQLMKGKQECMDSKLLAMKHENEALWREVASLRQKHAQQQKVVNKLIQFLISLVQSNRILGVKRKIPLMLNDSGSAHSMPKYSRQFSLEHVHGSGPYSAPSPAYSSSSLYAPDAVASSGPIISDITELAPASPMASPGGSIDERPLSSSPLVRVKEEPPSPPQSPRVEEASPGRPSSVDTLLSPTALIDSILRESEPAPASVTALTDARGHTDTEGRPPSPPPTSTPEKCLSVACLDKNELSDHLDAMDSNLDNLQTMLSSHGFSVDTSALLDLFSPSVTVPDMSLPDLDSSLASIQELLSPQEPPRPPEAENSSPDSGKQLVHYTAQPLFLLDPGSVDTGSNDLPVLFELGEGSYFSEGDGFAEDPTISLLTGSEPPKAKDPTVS
Summary of the method: as §1

[4] = target: T2, SPIC (Homo sapiens, UniProt Q8N5J4 1-248); details: protein: recombinant; tags: N-terminal GST; dsDNA, one strand shown
T2 sequence: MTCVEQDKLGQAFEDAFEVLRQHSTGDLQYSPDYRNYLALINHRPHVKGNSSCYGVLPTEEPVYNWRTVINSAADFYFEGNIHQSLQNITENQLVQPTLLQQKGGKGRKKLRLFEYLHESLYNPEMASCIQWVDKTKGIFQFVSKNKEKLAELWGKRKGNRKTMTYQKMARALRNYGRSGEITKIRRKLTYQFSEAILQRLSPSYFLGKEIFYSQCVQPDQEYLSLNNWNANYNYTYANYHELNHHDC
Summary of the method: as §1

[5] = target: ELF4 (Homo sapiens, UniProt Q99607 1-663); details: protein: recombinant; tags: N-terminal GST; dsDNA, one strand shown
ELF4, sequence (Q99607 whole entry): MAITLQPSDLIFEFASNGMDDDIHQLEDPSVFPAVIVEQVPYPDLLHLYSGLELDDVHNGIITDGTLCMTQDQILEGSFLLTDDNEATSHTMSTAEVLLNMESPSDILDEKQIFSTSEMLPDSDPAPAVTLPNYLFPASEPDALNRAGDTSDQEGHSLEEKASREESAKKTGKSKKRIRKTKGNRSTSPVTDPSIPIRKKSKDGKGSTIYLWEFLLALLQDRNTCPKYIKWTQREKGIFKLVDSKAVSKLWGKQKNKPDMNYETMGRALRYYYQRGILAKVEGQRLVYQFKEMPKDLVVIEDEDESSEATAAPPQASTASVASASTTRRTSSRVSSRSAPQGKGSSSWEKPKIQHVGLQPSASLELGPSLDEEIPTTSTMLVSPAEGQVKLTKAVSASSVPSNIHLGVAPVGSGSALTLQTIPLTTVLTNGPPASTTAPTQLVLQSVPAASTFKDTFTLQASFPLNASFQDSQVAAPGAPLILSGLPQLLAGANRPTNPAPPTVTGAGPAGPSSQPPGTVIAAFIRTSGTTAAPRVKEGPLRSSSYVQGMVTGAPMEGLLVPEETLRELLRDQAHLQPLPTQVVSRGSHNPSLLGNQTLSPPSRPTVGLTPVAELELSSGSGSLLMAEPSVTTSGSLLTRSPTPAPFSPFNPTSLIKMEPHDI
Summary of the method: as §1

[6] = target: T3, ELK4 (Homo sapiens, UniProt P28324-2 1-405); details: protein: recombinant; tags: N-terminal GST; dsDNA, one strand shown
T3 sequence: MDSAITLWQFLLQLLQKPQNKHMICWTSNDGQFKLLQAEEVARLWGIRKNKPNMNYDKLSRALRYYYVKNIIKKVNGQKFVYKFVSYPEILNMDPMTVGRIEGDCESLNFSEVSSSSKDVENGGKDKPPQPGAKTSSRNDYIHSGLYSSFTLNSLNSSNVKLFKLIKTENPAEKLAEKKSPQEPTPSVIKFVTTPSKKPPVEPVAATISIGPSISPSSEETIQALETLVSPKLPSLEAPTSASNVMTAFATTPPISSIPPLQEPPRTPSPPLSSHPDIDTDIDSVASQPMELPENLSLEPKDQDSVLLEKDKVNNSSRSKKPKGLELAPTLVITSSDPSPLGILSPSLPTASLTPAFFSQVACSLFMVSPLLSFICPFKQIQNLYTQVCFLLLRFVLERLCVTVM
Summary of the method: as §1

[7] = target: T4, ETV2 (Homo sapiens, UniProt O00321 1-342); details: protein: recombinant; tags: N-terminal GST; dsDNA, one strand shown
T4 sequence: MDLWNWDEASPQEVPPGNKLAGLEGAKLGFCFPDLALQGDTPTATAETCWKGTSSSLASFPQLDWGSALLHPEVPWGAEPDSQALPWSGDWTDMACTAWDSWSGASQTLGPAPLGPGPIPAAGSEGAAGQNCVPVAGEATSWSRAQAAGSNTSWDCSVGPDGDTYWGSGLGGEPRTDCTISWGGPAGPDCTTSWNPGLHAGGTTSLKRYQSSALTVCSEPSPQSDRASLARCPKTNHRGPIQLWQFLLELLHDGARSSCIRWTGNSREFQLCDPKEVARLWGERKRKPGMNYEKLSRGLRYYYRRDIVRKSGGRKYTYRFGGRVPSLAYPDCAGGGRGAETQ
Summary of the method: as §1

[8] = target: T5, ELF3 (Homo sapiens, UniProt P78545 1-371); details: protein: recombinant; tags: N-terminal GST; dsDNA, one strand shown
T5 sequence: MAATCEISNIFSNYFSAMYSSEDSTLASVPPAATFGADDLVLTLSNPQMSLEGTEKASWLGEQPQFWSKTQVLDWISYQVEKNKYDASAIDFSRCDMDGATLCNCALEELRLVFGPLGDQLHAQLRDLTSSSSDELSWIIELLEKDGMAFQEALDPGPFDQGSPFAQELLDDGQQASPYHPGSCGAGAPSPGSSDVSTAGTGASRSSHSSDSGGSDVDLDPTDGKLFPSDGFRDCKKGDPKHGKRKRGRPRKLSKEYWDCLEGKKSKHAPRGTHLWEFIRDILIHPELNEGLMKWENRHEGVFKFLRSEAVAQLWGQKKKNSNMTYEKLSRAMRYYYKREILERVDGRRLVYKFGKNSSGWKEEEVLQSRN
Summary of the method: as §1

[9] = target: CRX (Homo sapiens, UniProt O43186 1-299); details: protein: recombinant; tags: N-terminal GST; dsDNA, one strand shown
CRX, sequence (O43186 whole entry): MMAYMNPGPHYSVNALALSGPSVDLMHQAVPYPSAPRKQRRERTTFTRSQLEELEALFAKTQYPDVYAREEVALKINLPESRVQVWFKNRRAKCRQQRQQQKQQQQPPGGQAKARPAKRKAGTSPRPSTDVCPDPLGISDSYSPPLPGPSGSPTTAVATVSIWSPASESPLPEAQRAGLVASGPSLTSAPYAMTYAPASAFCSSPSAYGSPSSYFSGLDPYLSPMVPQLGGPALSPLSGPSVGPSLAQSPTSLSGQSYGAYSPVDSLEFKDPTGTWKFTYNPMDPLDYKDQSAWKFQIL
Summary of the method: as §1

[10] = target: ETV1 (Homo sapiens, UniProt P50549 1-477); details: protein: recombinant; tags: N-terminal GST; dsDNA, one strand shown
ETV1, sequence (P50549 whole entry): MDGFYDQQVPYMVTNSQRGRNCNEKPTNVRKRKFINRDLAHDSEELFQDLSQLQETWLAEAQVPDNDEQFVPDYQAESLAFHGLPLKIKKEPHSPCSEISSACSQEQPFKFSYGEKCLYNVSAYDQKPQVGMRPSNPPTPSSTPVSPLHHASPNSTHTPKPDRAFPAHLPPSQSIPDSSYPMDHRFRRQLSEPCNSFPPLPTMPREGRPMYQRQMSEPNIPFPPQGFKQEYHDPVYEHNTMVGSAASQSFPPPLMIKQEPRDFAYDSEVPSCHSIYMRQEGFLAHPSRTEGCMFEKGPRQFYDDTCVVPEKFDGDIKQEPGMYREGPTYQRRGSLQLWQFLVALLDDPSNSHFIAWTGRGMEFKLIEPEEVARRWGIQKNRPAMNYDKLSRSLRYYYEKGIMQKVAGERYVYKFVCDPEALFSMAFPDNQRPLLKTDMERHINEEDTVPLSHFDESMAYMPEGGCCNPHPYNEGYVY
Summary of the method: as §1

In the case of TTTATT, the binding signal [1] is reported as 1.29 fold enrichment (6-mer frequency, TF over GST control), the binding signal [2] is reported as 1.29 fold enrichment (6-mer frequency, TF over GST control) and the binding signal [3] is reported as 1.46 fold enrichment (6-mer frequency, TF over GST control). For the same sequence, the binding signal [4] was 1.25 fold enrichment (6-mer frequency, TF over GST control), the binding signal [5] was 1.3 fold enrichment (6-mer frequency, TF over GST control) and the binding signal [6] was 1.27 fold enrichment (6-mer frequency, TF over GST control). For the same sequence, the binding signal [7] was 1.29 fold enrichment (6-mer frequency, TF over GST control), the binding signal [8] was 1.29 fold enrichment (6-mer frequency, TF over GST control) and the binding signal [9] was 1.93 fold enrichment (6-mer frequency, TF over GST control). For the same sequence, the binding signal [10] was 1.27 fold enrichment (6-mer frequency, TF over GST control).
